Measured values: PubChem BioAssay
Values without a mark were called inactive. No rule for the calls is given here.

Each compound was assayed against Pantothenate synthetase (Mycobacterium tuberculosis (strain ATCC 25618 / H37Rv)) (UniProt P9WIL5) (assay: Recombinant Mtb pantothenate synthetase (PanC) inhibitors, coupled enzyme, confirmatory (AID 375;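 also: 0% = full reaction with vehicle and 100% = no enzyme background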)). Conditions: coupled enzyme assay; at 10 µM, hits give high values.
Pantothenate synthetase (Mycobacterium tuberculosis (strain ATCC 25618 / H37Rv)), sequence (P9WIL5 whole entry, looked up): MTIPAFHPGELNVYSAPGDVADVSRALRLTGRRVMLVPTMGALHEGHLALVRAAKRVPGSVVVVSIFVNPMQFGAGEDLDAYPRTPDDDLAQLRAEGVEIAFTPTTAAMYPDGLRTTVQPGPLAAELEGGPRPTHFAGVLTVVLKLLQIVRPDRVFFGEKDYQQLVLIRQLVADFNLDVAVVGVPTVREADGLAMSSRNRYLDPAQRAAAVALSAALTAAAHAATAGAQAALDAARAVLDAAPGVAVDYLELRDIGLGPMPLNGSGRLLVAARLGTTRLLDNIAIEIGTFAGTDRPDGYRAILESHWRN

SMILES | inhibition
CC(Sc1nnnn1-c1ccccc1)C(=O)Nc1ccc(Cl)cn1 (stereo not given) | 2%
Cc1cc(C)nc(Sc2ccc3nnc(C(F)(F)C(F)(F)C(F)(F)F)n3n2)n1 | 6%
O=C(CSc1nc(-c2ccccc2)cs1)NCc1ccco1 | 0%
COc1ccc(OC)c(S(=O)(=O)N2CCC(C(=O)NCc3ccccc3OC)CC2)c1 | 0%
Cc1cnc(SCCc2ccncc2)nc1C | 2%
CNC(=O)CN(c1cc(C)ccc1OC)S(=O)(=O)c1ccc(C)cc1 | 3%
CCn1c(=O)cc(OCC(=O)NC2CCCCC2)c2ccccc21 | 0%
COc1ccccc1Nc1ccc(C(=O)NC2CCCCC2)cn1 | 0%
CC[C@]1(O)C[C@@H]2CN(CCc3c([nH]c4ccccc34)[C@@](C(=O)OC)(c3cc4c(cc3OC)N(C)[C@H]3[C@@](O)(C(=O)OC)[C@H](OC(C)=O)[C@]5(CC)C=CCN6CC[C@]43[C@@H]65)C2)C1 | 0%
CCSc1nc2c(c(=O)[nH]1)C(c1cccnc1)C(C(=O)OC(C)C)=C(C)N2 (stereo not given) | 0%
CC(=N\O)/C(CN(C)C)=N/O | 0%
O=C(O)C(c1ccccc1)N1CCCC1 (stereo not given) | 0%
CCOC(=O)/N=C(/NC(=O)Nc1ccc(C(=O)OCC)cc1)OC | 0%
CC(=O)NCCn1ccc2ccccc21 | 0%
CCN1CCN(C(=O)c2cc3c(=O)n(C)c4ccccc4c3n2C)CC1 | 0%
CCCCn1cnc2c(c1=O)c1nc3ccccc3nc1n2Cc1ccc2c(c1)OCO2 | 0%
CCOc1cc(C)c(Cl)cc1S(=O)(=O)N(C)C | 5%
O=C(CSc1nnc(Cn2c(=O)sc3ccccc32)n1-c1ccccc1)Nc1nccs1 | 1%
Cc1ccc(N2CCN(CCc3nc4cc(NS(C)(=O)=O)ccc4n3C)CC2)cc1 | 0%
Cc1c(Br)c(C(F)(F)F)nn1CC(=O)NCCN1CCOCC1 | 0%

SMILES | inhibition
COc1cccc(OC)c1C(=O)Nc1ccccc1N1CCCC1 | 2%
COc1ccccc1NC1=NC(c2ccc(Cl)cc2)N=C(N)N1 (stereo not given) | 0%
Cc1nc(-c2cccc(N)c2)cs1 | 0%
O=C(CSc1nnc(-c2ccco2)n1-c1ccccc1)N1CCN(C(=O)c2ccco2)CC1 | 0%
C[C@]12CCC(=O)C=C1CC[C@@H]1[C@@H]2[C@@H](O)C[C@@]2(C)[C@H]1CC[C@]2(O)C(=O)CO | 0%
CCCNC(=O)NC(C(=O)OC)C12CC3CC(CC(C3)C1)C2 (stereo not given) | 3%
COCCOC(=O)/C=C1/NC(=O)CS1 | 0%
Cc1ccc2[nH]c3c(c2c1)CCc1cn[nH]c1-3 | 0%
O=C(O)C1CC=CCC1C(=O)Nc1cccc(C(=O)N2CCCCC2)c1 (stereo not given) | 0%
CCOC(=O)c1c(NC(=O)Cn2c(=O)oc3ccccc32)oc(C)c1C(C)=O | 0%
COC(=O)c1cn(C(=O)OC)c2ccccc12 | 7%
CCOC(=O)N1CCN(C(c2ccc(Cl)cc2)c2sc3nc(C)nn3c2O)CC1 (stereo not given) | 0%
C=CCn1c(=O)c2ccccc2n2c(SC(C)C(=O)Nc3nc(-c4ccccc4)cs3)nnc12 (stereo not given) | 4%
COCC(=O)NC(c1ccccc1)c1ccccc1 | 7%
Cc1ccc2oc(=O)c3cnn(CC(=O)N4CCCc5ccccc54)c3c2c1 | 1%
CC1CCN(S(=O)(=O)c2ccc3[nH]cc(C(=O)NCCN4CCOCC4)c(=O)c3c2)CC1 | 0%
O=C(c1ccco1)N1CCN(C(=O)c2cc3c(s2)-c2ccccc2OC3)CC1 | 11%
Cc1nnc(SCC(=O)Nc2ccc3c(c2)OCCO3)n1CC1CCCO1 (stereo not given) | 0%
O=C(c1cccn2c(=O)c3cc(Cl)ccc3nc12)N1CCOCC1 | 3%
COc1ccc2cc(C#N)c(SCC(=O)N3CCCC3)nc2c1 | 7%
